The source of these data is PubChem BioAssay (NCATS).

Molecules are shown by their SMILES. Records with an inconclusive call do not appear. Unmarked numbers belong to inactive results. Calls come from the whole dose curve; as a rule, active = well fitted cell-killing curve with a large enough effect; inconclusive = small, poorly fitted or top-dose-only effect, or effect the other way; inactive = flat fitted curve, though single readings scatter.
% is set by controls: 0 for no effect and ±100 for the full control effect.

A short description of this test: Cell Viability - HUV-EC-C (AID 542). Note: nearly all actives have a fitted effect of over 35% in size. Particulars: HUV-EC-C endothelial cell viability, qHTS; series mostly up to 92.2 µM; activity change, negative = cytotoxicity: at the top concentration. The source says: NIH Chemical Genomics Center [NCGC]
NIH Molecular Libraries Screening Centers Network [MLSCN]
National Institutes of Environmental Health Sciences [NIEHS]
National Toxicology Program [NTP]
We have developed a 1536-well cell-based assay for quantitative high throughput screening (qHTS) against a number of cell lines to determine in vitro cytotoxicity of small molecules. This particular assay uses the HUV-EC-C cell line which is derived from normal human vascular endothelial cells.
NCGC Assay Protocol Summary:
The CellTiter-Glo luminescent cell viability assay (Promega) is a homogeneous method to measure the number of viable cells in culture. The end point readout of this assay is based on quantitation of intracellular ATP, an indicator of metabolic activity, using the luciferase reaction. Luciferase catalyzes the oxidation of beetle Luciferin to oxyluciferin and light in the presence of ATP. The luminescent signal is proportional to amount of ATP present.
Using the CellTiter-Glo luminescent cell viability assay, the amount of cellular ATP was measured in the HUV-EC-C cell line with complete culture medium following compound treatment for 40 hours. The assay was performed in opaque white Kalypsys 1536-well plates. In the screen, tamoxifen and doxorubicin were used as positive controls. Library compounds were measured for their ability to cause acute toxicity in the cell line, as reflected by a decrease in intracellular ATP levels, in a concentration-dependent manner. […] AC50 values were determined from concentration-response data modeled with the standard Hill equation.
qHTS protocol for CellTiter Glo HUV-EC-C cellular assay
[Step] [Parameter] [Value] [Description]
1. Reagent; 5 uL; 1000 HUV-EC-C cells/well
2. Time; 5 hr; 37 °C incubation
4. Controls; 23 nL; Tamoxifen 0.34 uM to 100 uM & Doxorubicin 0.02 nM to 100 uM
5. Time; 40 hr; 37 °C incubation
6. Reagent; 5 uL; CellTiter Glo reagent
7. Time; 20 min; Room Temperature
8. Detection; Luminescence; Viewlux plate reader
Keywords: cell viability, cytotoxicity, HUV-EC-C cell line, luminescence, NTPHTS, NTPHTS_NCGC, NIEHS, EPA, DSSTox, MLSMR, MLSCN, NIH Roadmap, qHTS, NCGC
A general note: Quantitative high-throughput screening tests each substance at several concentrations.
For `NCCNc1cccc2ccccc12`, the “activity change, negative = cytotoxicity” value is -26.1%.

Regarding `OC[C@H]1O[C@@H]2O[C@H]3[C@H](O)[C@@H](O)[C@@H](O[C@H]4[C@H](O)[C@@H](O)[C@@H](O[C@H]5[C@H](O)[C@@H](O)[C@@H](O[C@H]6[C@H](O)[C@@H](O)[C@@H](O[C@H]7[C@H](O)[C@@H](O)[C@@H](O[C@H]8[C@H](O)[C@@H](O)[C@@H](O[C@H]1[C@H](O)[C@H]2O)O[C@@H]8CO)O[C@@H]7CO)O[C@@H]6CO)O[C@@H]5CO)O[C@@H]4CO)O[C@@H]3CO`, the “activity change, negative = cytotoxicity” value was -11.1%.

Regarding `COc1cc([C@H]2Oc3cc([C@H]4Oc5cc(O)cc(O)c5C(=O)[C@@H]4O)ccc3O[C@@H]2CO)ccc1O`, the “activity change, negative = cytotoxicity” value is 3.03%.

Consider `O=C(O)c1ccc(S(=O)(=O)N(Cl)Cl)cc1`, for which the “activity change, negative = cytotoxicity” value is -1.59%.

Consider `COc1ccc(C(=O)c2ccccc2)c(O)c1`, for which the “activity change, negative = cytotoxicity” value is -9.77%.

As for `C=C[C@H]1CN2CC[C@H]1C[C@@H]2[C@@H](O)c1ccnc2ccc(OC)cc12`, the “activity change, negative = cytotoxicity” value is -19%.

In the case of `NC(=O)c1ccccc1O`, the “activity change, negative = cytotoxicity” value is 13.2%.

Regarding `COc1ccc(C(Cl)=C(c2ccc(OC)cc2)c2ccc(OC)cc2)cc1`, the “activity change, negative = cytotoxicity” value is 6.48%.

For `CCCN(CCC)S(=O)(=O)c1ccc(C(=O)O)cc1`, the “activity change, negative = cytotoxicity” value was -0.96%.

For the compound `CCCCC(CC)COC(=O)c1ccc(N(C)C)cc1` (stereo not drawn), the “activity change, negative = cytotoxicity” value was 0.756%.

On to `CCOc1ccc(NC(C)=O)cc1`, for which the “activity change, negative = cytotoxicity” value was 0.616%.

Turning to `CCOc1ccccc1C(N)=O`, the “activity change, negative = cytotoxicity” value was -6.78%.

With `C/C=C/c1ccc(O)c(OC)c1`, the “activity change, negative = cytotoxicity” value was -8.98%.
